In all, about 69,000 compounds went through this assay and about 8,600 (12%) showed an effect of 50% or more. Many of the other results were omitted from the sample, so strong results are more common in it than they were.
Each compound was assayed on Plasmodium berghei (assay: Screen against P. berghei liver stage (PbLuc), transformed with Luciferase, at 10uM). Settings: tested at 10 uM.
Type: functional, HepG2

Structure (SMILES) | INHIBITION [%]
CC(C)(C)c1ncc(C(=O)NCCNC(=O)c2ccc(O)cc2)s1 | 29.2
CC(=O)N1CCN(C(=O)CCNc2snc(Cl)c2C#N)CC1 | -27
CCS(=O)(=O)N1CC[C@H]2CO[C@H](CN(C)C)[C@H]2C1 | 19.4
c1ccc(COC2CCN(Cc3cc4n(n3)CCCNC4)CC2)nc1 | 37.9
N#Cc1ccc(F)c(CN(CC(=O)N2CCCC2)CC2CCCO2)c1 (centres undefined) | -13.5
CNCc1nc(-c2ccc3c(c2)OCO3)c[nH]1 | 8.4
CCOC(=O)C1(CCOC)CCN(Cc2nccn2CC)CC1 | 28.7
Cc1ccc(-c2nc(CN3CCN(CCO)CC3)co2)cc1 | 27.4
COc1ncccc1NC(=O)N1CCOCC1C (centres undefined) | 45.4
c1ccc(CO[C@H]2CO[C@@]3(CCCN(Cc4cccnc4)C3)C2)nc1 | -17.1
Fc1ccc(N2CCCN(Cc3ccc(-c4cc[nH]n4)o3)CC2)cc1 | 23.7
CCc1cnc(C)nc1N1CCN(C(N)=O)CC1 | 46.1
COCC(=O)N1CCc2ccccc2C12CCNCC2 | 40.5
CC(=O)N(C)C1CCN(C(=O)NCCc2cc(F)ccc2F)CC1 | -6.67
CCc1nc(C2CCCN2C(=O)c2cnc[nH]2)no1 (centres undefined) | 37.9
CC(C)Nc1nc2c(cc1C(=O)NCC1CC1)CCNCC2 | 32.7
COC[C@@]12CCC[C@@H]1CN(C(=O)Cc1ccccn1)C2 | 39.4
CN(C)[C@@H]1CCN(C(=O)Cc2cccs2)[C@H]1Cc1cnn(C)c1 | -16.7
CN(C(=O)c1ccc(Cl)c(S(C)(=O)=O)c1)c1ccccc1 | 5.91
COCCCN(Cc1ccccc1Cl)C1CCS(=O)(=O)C1 (centres undefined) | 33.4
CC(C)CN1CCC(NC(=O)c2ccc(Cl)cc2Cl)CC1 | 90.2
COc1ncc(-c2ccc(C(N)=O)cc2)c(OC)n1 | 9.41

Structure (SMILES) | INHIBITION [%]
CC(C)n1nc(Cn2cccn2)c2c1CN(C1CCOCC1)C2 | -33
Cc1nnc(NC(=O)NCc2ccc(F)cc2)s1 | -162
Cc1cc(C)nc(C2CCCN2c2ccnc(C)n2)n1 (centres undefined) | 7.52
CN(C)C(CNC(=O)c1ccc(-n2cnnn2)cc1)c1ccccc1Cl (centres undefined) | -20.5
Cc1ccc(N2CCCC3(COCCN(c4ccccn4)C3)C2)nn1 (centres undefined) | 17.2
O=C(c1cccs1)N1CCc2ncnc(C3CCOC3)c2CC1 (centres undefined) | 53.2
CCC1CN(CC(=O)NCc2ccco2)CCO1 (centres undefined) | 36.6
Cc1nn(C)c(C)c1OCC(=O)NCC(O)Cc1ccccc1 (centres undefined) | 67.4
O=C(CCNc1ncccn1)Nc1ccc(Cn2cncn2)cc1 | -4.56
CC1c2ncc(CN3CCN(C)CC3)n2CCN1Cc1ccc(F)cc1 (centres undefined) | 11.5
CCSc1ncc(CN2CCN(c3nc(C)ncc3C)CC2)cn1 | 56.6
CCn1cnnc1CNC(=O)N1CCN(c2nc(C)c(C)s2)CC1 | 60.5
Cc1ncoc1C(=O)N1C[C@H]2CCC[C@@]2(COCc2cccnc2)C1 | 60.1
CC(C)C(NC(=O)NCCNc1cnccn1)c1cccs1 (centres undefined) | 36.1
Cc1csc([C@@H]2C[C@@H]3CCN(C(=O)c4cc(C)on4)C[C@H]3O2)n1 | 5.53
CC(=O)N1CCCN(C(=O)NCCOc2ccc3c(c2)CCC3)CC1 | 35.15
CN(Cc1csc(-c2cccs2)n1)CC(O)CO (centres undefined) | 51.5
CCN(CC)c1ncc(S(=O)(=O)c2cccc(C)c2)c(N)n1 | 17.7
NS(=O)(=O)Cc1cccc(C(=O)N2CCCC(n3cccn3)C2)c1 (centres undefined) | 14.815
CSc1nc2ccsc2c(=O)n1CC(=O)NC1CCCCC1 | 26.6
O=C(NCC1(O)CCSC1)c1ccoc1 (centres undefined) | 86.7
Oc1nc(N2CCOCC2)nc2c1CCN(Cc1cccc(F)c1)CC2 | 54.5

Structure (SMILES) | INHIBITION [%]
CN(Cc1ccc2c(c1)OCO2)Cc1nc(Cc2ccccc2)no1 | 9.56
Cc1ccc(C(C)NCc2cn(CCC(N)=O)c3ccccc23)cc1C (centres undefined) | 27.7
CN(CC1(CO)CCCC1)[C@@H]1c2ccccc2C2(CCNCC2)[C@H]1O | 2.18
CN1C(=O)CO[C@H](c2ccc(NC(=O)c3cccc(F)c3)cc2)[C@H]1CO | 38.1
CC(C)N(C)C(=O)C1CCN(Cc2cc3c(cc2O)CCC3)CC1 | 33.6
Cn1ccnc1CN1CCN(c2ccc(C#N)cc2F)CC1 | 53.3
CN1CCN(Cc2cscn2)CC(C(=O)N(C)C)C1 (centres undefined) | 43.8
CNc1nc(C2CCCN2C(C)=O)nc2c1CCN(CC1CC1)C2 (centres undefined) | -2.42
CC(C)[C@H]1CN(Cc2ccccn2)C[C@@H]1NS(=O)(=O)C1CC1 | 67.5
CC(C)=CCC1(CO)CCCN(S(C)(=O)=O)C1 (centres undefined) | 28.7
Cc1nc(C)n(CC2CCCN2CC(=O)NCCc2ccsc2)n1 (centres undefined) | 91.3
Cc1cnc(CN2CCC(N(C)Cc3nnc(C4CC4)n3C)C2)cn1 (centres undefined) | 27.5
CN(Cc1cn2c(n1)CN(C1CCOCC1)CC2)Cc1ccco1 | 56.7
CC(=O)N(Cc1ncc(C(C)C)o1)C1CCN(CCC#N)C1 (centres undefined) | -6.865
CC(C)c1nnc2n1CCN(C(=O)c1ccc(N(C)C)nn1)C2 | 4.71
Cc1ccc(NC2CCCN(C3Cc4ccccc4C3)C2)nn1 (centres undefined) | 34.9
Cc1noc2nc(C3CCN(CC4CCCCC4)CC3)cc(C(F)F)c12 | 59
COc1ccc(CN2CCNC(=O)CC2)cc1SC(F)(F)F | 25.3
Cc1nc(-c2ccnc(N3CCNCC3)n2)no1 | -17
O=C(c1ccnnc1)N1CCn2cc(CN3CCCCC3)nc2C1 | 41.6

— ChEMBL document CHEMBL4513216, “Probing the Open Global Health Chemical Diversity Library for Multistage-Active Starting Points for Next-Generation Antimalarials” (ACS Infect Dis, 2020)
